# Screening results as filed in PubChem.
# Only some compounds are listed: those with a hit (about 1.4% of all), similar ones and a draw of the others.
# HUVEC tox IL1B: toxic to HUVEC cells under IL-1B stimulation. HUVEC cell count loss, Hoechst imaging, IL-1B stimulated. cell count reduction, % at 2 µM. hit rate 0.41% among 94,000. AID 845;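 active = cell count reduction more than 3 SD above the screen-wide mean, cut at about 70% in these data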;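 also: normalized per plate to untreated control cells as the no-loss baseline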
# Insulin prom inh: TRM-6 insulin promoter activity inhibition | TRM-6 cells (human fetal islet line), insulin promoter-eGFP reporter, imaging; reporter expression induced with tamoxifen | inhibition, % at 2 µM | hit rate 0.9% among 130,000;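 active = inhibition above the mean plus 3 SD, with well images judged a real hit on visual review, cut at about 60% in these data, passing the limit was not always enough; inconclusive = inhibition over the cutoff but images rejected on review; inactive = inhibition not above the cutoff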
# NFkB transloc inh: blocks IL-1B driven NFkB nuclear translocation in HUVEC cells; HUVEC IL-1B NFkB p65 nuclear translocation imaging; inhibition, % at 2 µM; hit rate 0.43% among 94,000;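 active = inhibition above about 30% together with a positive call from visual inspection of the well image, limit read from the data; inconclusive = inhibition above a set limit but visual check negative; inactive = inhibition not above a set limit, visual check negative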;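 also: nuclear over cytoplasmic p65 intensity ratio measured by imaging; 0% = IL-1B stimulated DMSO wells and 100% = unstimulated DMSO wells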
# NFkB transloc pot: enhances IL-1B driven NFkB nuclear translocation; HUVEC IL-1B NFkB p65 nuclear translocation imaging; activation, % at 2 µM; hit rate 0.3% among 94,000;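 active = activation above 40%, about the mean plus 3 SD, also judged a hit on visual image review; inconclusive = activation above 40% but not a hit on visual review; inactive = activation not above 40% and no visual hit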;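 also: percent activation is computed from the nuclear over cytoplasmic p65 intensity ratio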
# The depositor's hits bear a star; ? = inconclusive; · = not tested or not shown.
SMILES,HUVEC tox IL1B,Insulin prom inh,NFkB transloc inh,NFkB transloc pot
CCS(=O)(=O)N1CCC(C(=O)N2CCN(Cc3ccccc3)CC2)CC1,·,-29,·,·
COc1cc(OC)c(NC(=O)c2ccoc2C)cc1Cl,-3,71*,-7,7
CC(O)Cn1cnc2c1c(=O)n(C)c(=O)n2C (stereo not given),·,-29,·,·
C/C=C(/C(=C/C)c1ccc(O)cc1)c1ccc(O)cc1,·,-19,·,·
CCOC(=O)N1CCN(C(=O)CN(c2ccc3c(c2)OCO3)S(C)(=O)=O)CC1,-13,79*,-15,15
O=C(CSc1nnc2c(Cl)cc(C(F)(F)F)cn12)Nc1ccc2c(c1)OCO2,-1,·,-18,17
COc1ccccc1NC(=O)c1sc2nc(-c3ccco3)ccc2c1N,-2,14,1,-1
COc1ccc(Cn2c(CCC(=O)O)nc3cccnc32)cc1,25,-29,-1,1
Cc1nnc(NC(=O)c2ccccc2Oc2ccccc2)s1,·,58,·,·
Cc1[nH]nc2c1/C(=N\O)CC(C)(C)C2,10,·,6,-6
COc1ccc(NC(=O)c2ccc(C(=O)c3ccccc3)o2)cc1,-25,90*,2,-2
COc1ccc(C2NC(=O)C(C#N)=C(S)N2c2ccc(C)cc2)cc1OC (stereo not given),·,0,·,·
Cc1ccc(NC(=O)CN(C)S(=O)(=O)c2cccs2)cc1C,-2,-8,-19,19
COc1ccccc1N1CCN(C(CNC(=O)c2ccco2)c2cccnc2)CC1 (stereo not given),-48,·,-5,5
C/C(CC(=O)NC1CCCC1)=N\NC(=O)Cc1csc(N)n1,·,54,·,·
c1ccc2c(c1)Cn1c-2nc2ccccc21,-12,95*,0,0
O=C(NC1CCCC1)C1C2C=CC(C2)C1C(=O)N1CCOCC1 (stereo not given),83*,20,-1,1
COC(=O)C1=C(C)n2nnnc2NC1c1ccc(Cl)cc1 (stereo not given),-4,47,-42,42*
O=C(O)[C@H]1CCCC[C@H]1C(=O)NCCNC(=O)[C@@H]1CCCC[C@@H]1C(=O)O,-8,100*,-9,9
CN(C)Cc1cnc2ccc(Cl)cn12,87*,32,97*,-97
CCOC(=O)c1ccc(NC(=O)c2cc3ccccc3o2)cc1,·,63*,·,·
O=C(COC(=O)Cc1ccc(-c2ccccc2)cc1)NCc1ccccc1,·,-13,·,·
CCN(CC)Cc1c(O)ccc2c([N+](=O)[O-])c(C)n(-c3ccc(OC)cc3)c12,-23,78*,-50,?
CCCCN1CCc2c1nc1ccc(Br)cc1c2N,14,87*,-5,5
Cn1c(=O)c2c(nc(NCCCO)n2CCc2ccccc2)n(C)c1=O,·,9,·,·
SMILES,HUVEC tox IL1B,Insulin prom inh,NFkB transloc inh,NFkB transloc pot
CCN(CC)C(=O)c1ccc(NS(=O)(=O)c2ccccc2)cc1,23,100*,12,-12
O=C1Cc2ccccc2Sc2ccccc21,-12,·,-4,4
COc1ccc(C2=NOC(C(=O)NCCN3CCOCC3)C2)cc1 (stereo not given),-13,0,-1,1
Fc1ccccc1C(c1nnnn1C1CCCC1)N1CCN(Cc2ccccc2)CC1 (stereo not given),88*,36,77*,-77
COc1ccc(CN(C2CCCC2)S(=O)(=O)c2ccc(-n3cnnn3)cc2)cc1,-3,83*,-7,7
CCCCN(CC)CCCNC(=S)Nc1ccc2nc3n(c(=O)c2c1)CCCCC3,·,21,·,·
Cc1nn(C)c(C)c1S(=O)(=O)N(CC(=O)N1CCc2ccccc2C1)c1ccc(C(C)C)cc1,-3,·,1,-1
COc1ccc(C)cc1S(=O)(=O)N1CCC(C(=O)NCCc2ccccc2)CC1,·,24,·,·
CC1(C)Cc2cccc(Oc3ccc(S(=O)(=O)N4CCCCC4)cn3)c2O1,·,-100,·,·
Cc1c(N2C(=O)/C(=C\c3ccc(N(C)C)cc3)N(C)C2=S)c(=O)n(-c2ccccc2)n1C,·,-139,·,·
Cc1cc2c3c(ccc(C)c3n1)N=CN2c1ccccc1,-1,81*,-1,1
CC(C)Cn1c(N)c(C(=O)COC(=O)c2cc(C(F)(F)F)nc3c(C(F)(F)F)cccc23)c(=O)n(C)c1=O,·,15,·,·
COc1ccc(OC)c(C2C3=C(CCCC3=O)Nc3c2c(=O)n(C)c(=O)n3C)c1 (stereo not given),86*,-10,-22,22
CC(=O)Nc1ccc(Nc2cc(C)nc3c(-c4ccccc4)cnn23)cc1,·,75*,·,·
Cc1ccc2nc(C(C)O)[nH]c2c1 (stereo not given),-25,31,-10,10
Cc1ccc(C(=O)C(OC(=O)CNS(=O)(=O)c2ccccc2)c2ccccc2)cc1 (stereo not given),-12,11,-8,8
C=CCn1c2ccccc2n2nc(C)c(=O)nc12,0,81*,4,-4
Cc1ccc2[nH]c3c(N4CCCCCC4)ncnc3c2c1,-2,62,10,-10
